Assay [1] is described as follows: ATG_CRE_CIS: Attagene CIS-FACTORIAL HepG2 Assay for human cAMP Responsive Element (CRE) binding protein 3 (AID 2282926). The conditions noted are these: HepG2 CRE cis-reporter, Attagene multiplexed mRNA; actives raise or lower the signal. An outline of the steps: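 Induced reporter mRNA from a CRE cis element, measured in HepG2 among many multiplexed units at 24 h. Detection used RT-PCR plus capillary electrophoresis of fluorescent fragments; DMSO served as negative control.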

Assay [2] addresses CCAAT/enhancer-binding protein beta (Homo sapiens) (UniProt P17676). In words: ATG_C_EBP_CIS: Attagene CIS-FACTORIAL HepG2 Assay for human CCAAT/Enhancer Binding Protein (C/EBP) beta (AID 2282927). The conditions noted are these: HepG2 Attagene cis-factorial transcription factor reporter; actives raise or lower the signal. An outline of the steps:
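HepG2 transiently transfected with multiplexed reporter units under cis-regulatory promoters reporting endogenous C/EBPb activity. After 24 h exposure, reporter mRNA assayed by RT-PCR, fluorescent labelling, HpaI digestion and capillary electrophoresis; bidirectional fitting versus DMSO.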

The nature of assay [3]: ATG_CMV_CIS: Attagene CIS-FACTORIAL HepG2 Assay for human CMV (Internal Marker) (AID 2282928).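 Further: endpoint acts as a background internal control marker rather than a target.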 The conditions noted are these: HepG2 CMV promoter reporter, transcription factor profiling; actives raise or lower the signal. An outline of the steps: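 24 h chemical treatment, HepG2 with transient multi-reporter transfection; RNA → oligo(dT) RT → PCR → 6-FAM extension → HpaI digest → CE fluorescence. Bidirectional fit, DMSO negative control.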

Assay [4] in a line: ATG_DR4_LXR_CIS: Attagene CIS-FACTORIAL HepG2 Assay for human Liver X Receptor (LXR), DR4 submotif (AID 2282929). The conditions noted are these: HepG2 Attagene DR4 cis-reporter, mRNA transcription; actives raise or lower the signal. An outline of the steps:
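Endogenous factor activity at a DR4 cis-element is read as reporter mRNA in transiently transfected HepG2 cells. Exposure lasts 24 h; transcripts are amplified, fluorescently labelled and sized by capillary electrophoresis, with DMSO as baseline.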

The target of assay [5] is Aryl hydrocarbon receptor (Homo sapiens) (UniProt P35869). In words: ATG_Ahr_CIS: Attagene CIS-FACTORIAL HepG2 Assay for human Aryl Hydrocarbon Receptor (Ahr) (AID 2282930). The conditions noted are these: HepG2 AhR cis-factorial reporter transcription; actives raise or lower the signal. An outline of the steps:
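HepG2 cells transiently transfected with cis-element-driven multiplexed reporter units; endogenous AhR activity read as reporter mRNA 24 h after dosing, via RT-PCR, 6-FAM labelling, HpaI digestion and capillary electrophoresis. Bidirectional fit relative to DMSO.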

A short description of assay [6]: ATG_AP_1_CIS: Attagene CIS-FACTORIAL HepG2 Assay for human Activator Protein 1 (AP-1) (AID 2282931). The conditions noted are these: HepG2 Attagene cis-factorial AP-1 reporter mRNA; actives raise or lower the signal. An outline of the steps: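 Fluorescence of labelled PCR fragments separated by capillary electrophoresis gives reporter mRNA levels. HepG2 with transfected cis-regulated reporter units, 24 h exposure; DMSO serves as baseline for bidirectional curve fits.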

The nature of assay [7]: ATG_AP_2_CIS: Attagene CIS-FACTORIAL HepG2 Assay for human Activator Protein 2 (AP-2) (AID 2282932). The note with it: HepG2 AP-2 cis-reporter, Attagene transcription factor profiling; actives raise or lower the signal. In short, it runs like this:
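Read-out: fluorescent reporter mRNA via RT-PCR and capillary electrophoresis, 24 h post-dose in transiently transfected HepG2. Endogenous factors drive cis-promoter reporters; gain or loss of signal fitted bidirectionally against DMSO.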

Assay [8] can be described thus: ATG_BRE_CIS: Attagene CIS-FACTORIAL HepG2 Assay for human Bone Morphogenetic Protein (BMP) Response Element (BRE) (AID 2282933). The conditions noted are these: HepG2 BMP response element reporter, Attagene transcription factor profiling; actives raise or lower the signal. In short, it runs like this: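 Gain- or loss-of-signal was derived by bidirectional fitting against DMSO controls. The signal came from reporter mRNA, measured by RT-PCR and capillary electrophoresis, in HepG2 cells transiently carrying multiple reporter units and dosed for 24 h.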

Assay [9] has as its target Retinoic acid receptor alpha (Homo sapiens) (UniProt P10276). In words: ATG_DR5_RAR_CIS: Attagene CIS-FACTORIAL HepG2 Assay for human Retinoic Acid Receptor Alpha (RARE), DR5 submotif (AID 2282934). The conditions noted are these: HepG2 Attagene cis-factorial RARE DR5 reporter, mRNA; actives raise or lower the signal. In short, it runs like this: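 HepG2 cells transiently transfected with multiplexed reporter units; DR5 cis-element drives reporter through endogenous transcription factors. After 24 h dosing, reporter mRNA quantified by RT-PCR, fluorescent labeling, HpaI digestion and capillary electrophoresis; bidirectional fitting versus DMSO.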

A short description of assay [10]: ATG_E_Box_CIS: Attagene CIS-FACTORIAL HepG2 Assay for human Enhancer Box (E-box) (AID 2282936). The conditions noted are these: HepG2 E-box cis-reporter transcription, actives raise or lower the signal. An outline of the steps:
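Transiently transfected HepG2, endogenous TF-driven reporters, 24 h dosing. Readout: RT-PCR plus capillary electrophoresis of fluorescent reporter fragments. Gain or loss of signal fitted bidirectionally against DMSO baseline.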

Assay [11] in a line: ATG_M_61_CIS: Attagene CIS-FACTORIAL HepG2 Assay for M61 Transcription Factor (Internal Marker) (AID 2282937). The note with it: HepG2 Attagene CIS-FACTORIAL M61 internal marker reporter; actives raise or lower the signal. An outline of the steps:
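This endpoint serves as an internal background control within a multiplexed HepG2 cis-reporter panel. Cells are exposed for 24 h; reporter mRNA is amplified, fluorescently labelled and sized by capillary electrophoresis, with DMSO as negative control.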

Assay [12] is described as follows: ATG_EGR_CIS: Attagene CIS-FACTORIAL HepG2 Assay for human Early Growth Response 1 (EGR1) (AID 2282938). The conditions noted are these: HepG2 Attagene CIS-FACTORIAL EGR reporter mRNA; actives raise or lower the signal. An outline of the steps: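 HepG2, transient MRTU transfection (cis promoters), 24 h compound. RNA → RT (oligo-dT) → PCR → 6-FAM labelling → HpaI cut → CE fluorescence. Bidirectional fit, DMSO baseline.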

Assay [13] is described as follows: ATG_M_19_CIS: Attagene CIS-FACTORIAL HepG2 Assay for M19 Transcription Factor (Internal Marker) (AID 2282939). The conditions noted are these: HepG2 Attagene CIS-FACTORIAL M19 internal marker reporter; actives raise or lower the signal. An outline of the steps:
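Following a 24 h exposure, RNA from transfected HepG2 cells was reverse-transcribed, PCR-amplified with reporter-specific primers, end-labelled with 6-FAM and HpaI-digested before capillary separation. Values represent gain or loss versus DMSO.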

Assay [14] can be described thus: ATG_ERE_CIS: Attagene CIS-FACTORIAL HepG2 Assay for Estrogen Response Element (ERE) (AID 2282940). The note with it: HepG2 ERE cis-reporter, Attagene RNA transcript; actives raise or lower the signal. In short, it runs like this:
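HepG2, transient cis-reporter units, 24 h exposure. RNA isolated, oligo(dT) RT, reporter-specific PCR, FAM extension, HpaI cut, CE detection. Gain/loss-of-signal vs DMSO.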

Assay [15] in a line: ATG_Ets_CIS: Attagene CIS-FACTORIAL HepG2 Assay for human Erythroblast Transformation Specific (ETS) (AID 2282941). The note with it: HepG2 ETS cis-reporter transcription, actives raise or lower the signal. In short, it runs like this: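 Cis-regulated reporter mRNA induction in HepG2 (transient transfection), 24 h exposure, RT-PCR plus capillary electrophoresis detection; DMSO serves as negative control and baseline.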

Assay [16] addresses Hepatocyte nuclear factor 3-beta (Homo sapiens) (UniProt Q9Y261). In words: ATG_FoxA2_CIS: Attagene CIS-FACTORIAL HepG2 Assay for human Forkhead box A2 (FOXA2) (AID 2282942). The note with it: HepG2 cis-reporter transcription factor activity, 24 h; actives raise or lower the signal. In short, it runs like this:
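Cells: HepG2, transient multiplex reporter transfection. Exposure 24 h. Detection: reporter-specific RT-PCR, fluorescent labelling, restriction digest, capillary electrophoresis. Analysis: bidirectional curve fit, DMSO as negative control.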

Assay [17] can be described thus: ATG_FoxO_CIS: Attagene CIS-FACTORIAL HepG2 Assay for human Forkhead box O (FoxO) (AID 2282943). The conditions noted are these: HepG2 Attagene cis-reporter, FoxO element, mRNA; actives raise or lower the signal. An outline of the steps:
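HepG2 cells transiently transfected with cis-element-driven reporter units report endogenous FoxO activity. After 24 h chemical exposure, reporter mRNA quantified by RT-PCR, fluorescent labeling, HpaI digestion and capillary electrophoresis; bidirectional fit versus DMSO.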

A short description of assay [18]: ATG_GLI_CIS: Attagene CIS-FACTORIAL HepG2 Assay for human Zinc Finger Protein GLI1 (AID 2282945). The conditions noted are these: HepG2, Attagene cis-factorial reporter mRNA, GLI element; actives raise or lower the signal. In short, it runs like this:
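Transiently transfected HepG2 cells report endogenous transcription factor activity via cis-element-driven reporter units. After 24 h compound exposure, reporter mRNA was measured by RT-PCR with capillary electrophoresis; bidirectional fitting against DMSO baseline.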

Assay [19] deals with Transcription factor E2F1 (Homo sapiens) (UniProt Q01094). In words: ATG_E2F_CIS: Attagene CIS-FACTORIAL HepG2 Assay for human E2F Transcription Factor 1 (AID 2282935). The note with it: HepG2 Attagene cis-reporter, E2F reporter RNA transcripts; actives raise or lower the signal. In short, it runs like this: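 Transient MRTU transfection of HepG2; 24 h compound exposure; RNA → oligo(dT) RT → PCR → FAM label → HpaI cut → CE fluorescence. Gain/loss of signal fit against DMSO.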
Chain of Transcription factor E2F1 (Homo sapiens) (Q01094 whole entry, looked up): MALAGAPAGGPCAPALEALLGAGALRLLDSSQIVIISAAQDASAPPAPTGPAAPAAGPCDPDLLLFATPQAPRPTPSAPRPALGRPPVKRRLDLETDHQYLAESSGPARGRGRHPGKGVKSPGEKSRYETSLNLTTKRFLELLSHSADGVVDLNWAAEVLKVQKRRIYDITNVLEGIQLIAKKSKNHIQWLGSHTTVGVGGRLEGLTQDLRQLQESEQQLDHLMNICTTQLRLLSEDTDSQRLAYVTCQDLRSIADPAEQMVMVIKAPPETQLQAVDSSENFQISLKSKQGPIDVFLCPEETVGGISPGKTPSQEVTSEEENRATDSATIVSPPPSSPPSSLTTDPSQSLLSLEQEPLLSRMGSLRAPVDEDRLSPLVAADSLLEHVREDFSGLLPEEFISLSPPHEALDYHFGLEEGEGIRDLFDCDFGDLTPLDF

A short description of assay [20]: ATG_GATA_CIS: Attagene CIS-FACTORIAL HepG2 Assay for human GATA Binding Protein (AID 2282944). The note with it: HepG2 GATA cis-element reporter, Attagene multiplex mRNA; actives raise or lower the signal. An outline of the steps: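 DMSO serves as negative control and baseline for bidirectional fitting of reporter mRNA changes. HepG2 cells bearing transiently transfected cis-promoter reporters were exposed 24 h; transcripts detected via RT-PCR and capillary electrophoresis.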

Each structure is given as a SMILES string. More than one record can exist for a structure, and the calls need not agree. Calls of active or inactive are those of the source. How the source made its calls: active means hit-call score of the fitted dose curve at least 0.9, where 1 is the maximum; inactive means score below 0.9.

Chain of CCAAT/enhancer-binding protein beta (Homo sapiens) (P17676 whole entry, looked up): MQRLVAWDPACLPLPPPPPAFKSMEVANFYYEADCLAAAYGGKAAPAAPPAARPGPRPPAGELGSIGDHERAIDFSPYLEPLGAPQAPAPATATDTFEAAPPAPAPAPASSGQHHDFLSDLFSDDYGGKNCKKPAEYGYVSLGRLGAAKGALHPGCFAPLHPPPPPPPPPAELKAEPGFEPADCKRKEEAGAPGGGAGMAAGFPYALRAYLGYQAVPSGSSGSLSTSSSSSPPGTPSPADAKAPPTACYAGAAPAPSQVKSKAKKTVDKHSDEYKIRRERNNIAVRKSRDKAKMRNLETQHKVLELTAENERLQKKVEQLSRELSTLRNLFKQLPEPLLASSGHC
Chain of Retinoic acid receptor alpha (Homo sapiens) (P10276 whole entry, looked up): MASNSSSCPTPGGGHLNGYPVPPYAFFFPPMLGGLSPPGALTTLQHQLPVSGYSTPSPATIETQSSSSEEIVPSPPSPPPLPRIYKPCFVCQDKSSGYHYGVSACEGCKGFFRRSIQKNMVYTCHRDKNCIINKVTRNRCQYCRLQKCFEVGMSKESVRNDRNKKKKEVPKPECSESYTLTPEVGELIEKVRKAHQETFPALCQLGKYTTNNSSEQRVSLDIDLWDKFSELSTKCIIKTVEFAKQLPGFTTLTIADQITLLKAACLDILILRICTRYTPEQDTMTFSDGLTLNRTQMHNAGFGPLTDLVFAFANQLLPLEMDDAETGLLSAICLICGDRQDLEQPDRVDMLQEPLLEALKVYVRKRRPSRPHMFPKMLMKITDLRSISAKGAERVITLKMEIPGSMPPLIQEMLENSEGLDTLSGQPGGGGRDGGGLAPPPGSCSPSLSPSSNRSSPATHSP
Chain of Aryl hydrocarbon receptor (Homo sapiens) (P35869 whole entry, looked up): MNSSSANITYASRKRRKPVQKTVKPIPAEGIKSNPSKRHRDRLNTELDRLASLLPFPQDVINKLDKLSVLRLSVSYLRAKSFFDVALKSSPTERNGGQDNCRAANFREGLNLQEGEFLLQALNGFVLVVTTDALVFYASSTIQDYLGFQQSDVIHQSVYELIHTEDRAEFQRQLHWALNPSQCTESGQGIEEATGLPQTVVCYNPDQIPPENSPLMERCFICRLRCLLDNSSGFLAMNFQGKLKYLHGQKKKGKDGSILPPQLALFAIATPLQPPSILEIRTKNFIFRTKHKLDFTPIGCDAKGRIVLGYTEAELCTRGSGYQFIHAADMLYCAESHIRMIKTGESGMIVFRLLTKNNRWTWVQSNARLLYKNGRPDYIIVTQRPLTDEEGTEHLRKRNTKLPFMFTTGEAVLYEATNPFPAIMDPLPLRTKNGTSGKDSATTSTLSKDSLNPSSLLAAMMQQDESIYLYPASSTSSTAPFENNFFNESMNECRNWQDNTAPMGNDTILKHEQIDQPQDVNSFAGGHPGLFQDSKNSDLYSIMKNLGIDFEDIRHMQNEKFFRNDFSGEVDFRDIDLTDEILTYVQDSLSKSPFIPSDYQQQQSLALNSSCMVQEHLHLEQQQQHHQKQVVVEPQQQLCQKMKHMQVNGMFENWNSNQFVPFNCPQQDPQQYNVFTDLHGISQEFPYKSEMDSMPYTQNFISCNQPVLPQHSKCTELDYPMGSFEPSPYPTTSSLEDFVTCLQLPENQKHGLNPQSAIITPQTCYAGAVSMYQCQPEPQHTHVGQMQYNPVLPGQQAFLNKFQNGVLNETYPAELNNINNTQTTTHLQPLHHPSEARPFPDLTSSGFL
Chain of Hepatocyte nuclear factor 3-beta (Homo sapiens) (Q9Y261 whole entry, looked up): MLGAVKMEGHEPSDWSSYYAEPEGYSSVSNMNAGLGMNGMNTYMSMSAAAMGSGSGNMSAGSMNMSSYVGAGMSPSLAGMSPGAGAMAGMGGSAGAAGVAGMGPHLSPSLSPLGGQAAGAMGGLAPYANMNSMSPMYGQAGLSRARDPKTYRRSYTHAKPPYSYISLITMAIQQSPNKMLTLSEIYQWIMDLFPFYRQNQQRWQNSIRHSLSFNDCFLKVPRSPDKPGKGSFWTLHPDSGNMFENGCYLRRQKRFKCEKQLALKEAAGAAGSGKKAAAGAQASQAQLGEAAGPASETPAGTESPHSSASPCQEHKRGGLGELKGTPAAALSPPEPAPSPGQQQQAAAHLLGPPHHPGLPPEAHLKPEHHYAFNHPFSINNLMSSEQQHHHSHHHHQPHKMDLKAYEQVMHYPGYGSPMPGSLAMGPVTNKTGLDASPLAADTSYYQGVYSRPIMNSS

`OCC(CO)(CO)CO`: the compound was called inactive in assay [1], in [2], in assay [3], in [4], in assay [5] and in assay [6]. The compound was called inactive in [7], in [8], in assay [9], in assay [10], in assay [11] and in [12]. The outcome in assay [13], in assay [14], in [15], in [16], in assay [17] and in assay [18] was inactive. The AC50 in [14] is 100 µM (active).

Take `c1ccc2ncccc2c1`: the outcome in [1], in [2], in assay [3], in assay [4], in assay [6] and in assay [7] was inactive. In addition, the compound was classed as inactive in [8], in assay [19], in [10], in assay [11], in assay [12] and in assay [13]. In addition, the call in assay [14], in assay [15], in assay [16], in assay [17], in [20] and in assay [18] was inactive. Moreover, the half-maximal activity concentration (AC50) in assay [5] is 41.9 µM (active).

As for `O=C(Cl)C(F)(F)C(F)(F)C(F)(F)C(=O)Cl`, the result in assay [1], in [2], in assay [3], in assay [4], in assay [5] and in assay [6] was inactive. Further, the result in assay [7], in assay [8], in assay [9], in [19], in assay [10] and in [11] was inactive. In addition, the call in assay [12], in assay [13], in assay [14], in [15], in [16] and in [17] was inactive. The outcome in assay [20] and in assay [18] was inactive.

Consider `O=C(O)CO`, for which the result in [1], in assay [2], in assay [3], in assay [4], in assay [5] and in assay [6] was inactive. For the same compound, the compound was classed as inactive in assay [7], in assay [8], in assay [9], in assay [10], in assay [11] and in [12]. The outcome in assay [13], in assay [14], in [15], in assay [16], in assay [17] and in assay [18] was inactive.

Consider `C[Si](C)(C)C(F)(F)C(F)(F)C(F)(F)F`, for which the result in [1], in [2], in assay [3], in assay [4], in [5] and in [6] was inactive. The compound was classed as inactive in assay [7], in [8], in assay [9], in [10], in [11] and in [12]. Further, the compound was called inactive in assay [13], in assay [14], in assay [15], in assay [16], in [17] and in assay [18].

As to `S=P(N1CC1)(N1CC1)N1CC1`, the result in assay [1], in assay [2], in assay [3], in assay [4], in assay [5] and in [6] was inactive. Also, the result in [7], in assay [9], in assay [19], in assay [10], in assay [11] and in assay [12] was inactive. Besides, the result in assay [13], in assay [14], in [15], in assay [16], in assay [17] and in [18] was inactive. Besides, in assay [4], the half-maximal activity concentration (AC50) is 157 µM (active).

For the compound `O=C(O)c1cccc(C[C@@H]2COc3ccc(OCc4nc5cc(F)ccc5s4)cc3[C@@H]2O)c1`, the outcome in assay [1], in [2], in assay [3], in [5], in assay [8] and in assay [19] was inactive. Also, the outcome in assay [11], in [12], in assay [13], in assay [14], in [15] and in [16] was inactive. In addition, the outcome in assay [17] and in assay [18] was inactive. Also, the AC50 in assay [4] is 100 µM (active); in [6], 158 µM (active); in [7], 167 µM (active); in [10] it was 66.9 µM (active).

Usually AC50 stands for the concentration giving half of the maximal activity seen.

The values above are taken from PubChem BioAssay (EPA / NIEHS).
